Assays:
Details in all cases: concentration: 1 μM, replicates: in singlicate; n = 1
[1] = system: MYO3B
[2] = system: T1, NDR1
T1 construct: gene STK38

[3] = system: NDR2
[4] = system: NEK10
[5] = system: NEK11
[6] = system: NEK1
[7] = system: NEK2
[8] = system: NEK3
[9] = system: NEK4
[10] = system: NEK5
[11] = system: NEK6
[12] = system: NEK7
[13] = system: NEK9
[14] = system: T2, NIK
T2 construct: gene MAP3K14

[15] = system: T3, NIM1
T3 construct: gene MGC42105

[16] = system: NLK
[17] = system: T4, OSR1
T4 construct: gene OXSR1

[18] = system: PAK1
[19] = system: PAK2
[20] = system: PAK3
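Also: KINOMEscan kinase panel screen.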

SMILES	%Inh [1]	%Inh [2]	%Inh [3]	%Inh [4]	%Inh [5]	%Inh [6]	%Inh [7]	%Inh [8]	%Inh [9]	%Inh [10]	%Inh [11]	%Inh [12]	%Inh [13]	%Inh [14]	%Inh [15]	%Inh [16]	%Inh [17]	%Inh [18]	%Inh [19]	%Inh [20]
COc1ccc(Nc2nccc(N3CCC(NC(=O)Nc4cccc(C(C)=O)c4)C3)n2)cc1 (stereo not drawn) [GSK1379731]	0%	0%	0%	13%	15%	0%	0%	0%	13%	3%	0%	0%	0%	2%	12%	0%	16%	0%	6%	0%
O=c1cc(N2CCOCC2)nc2n(Cc3cccc(C(F)(F)F)c3)ccn12 [GSK2297543]	0%	16%	7%	0%	0%	0%	0%	0%	0%	0%	0%	0%	18%	25%	14%	32%	5%	6%	14%	14%
Cc1nnc(-c2ccc(C)c(-c3ccc(C(=O)Nc4ccc(NS(C)(=O)=O)cc4)cc3)c2)o1 [GW702865]	0%	20%	18%	6%	33%	0%	0%	0%	0%	8%	0%	0%	7%	16%	19%	0%	0%	10%	0%	0%
O=c1cc(N2CCOCC2)nc2n(Cc3cccc4ccccc34)ccn12 [GSK2333389]	0%	0%	0%	0%	0%	0%	6%	0%	6%	0%	0%	13%	14%	0%	8%	0%	5%	13%	3%	10%
CN(C1=C(c2ccccc2)C(=O)NC1=O)c1ccccc1 [SB-334860]	0%	26%	24%	15%	0%	8%	0%	9%	0%	23%	15%	0%	17%	0%	34%	35%	4%	0%	0%	0%
O=C(Nc1n[nH]c2cc(-c3cccc(F)c3)ccc12)C1CC1 [SB-735464]	0%	25%	11%	0%	37%	0%	0%	23%	14%	0%	3%	0%	0%	9%	12%	86%	0%	0%	30%	44%
NS(=O)(=O)CCc1cccc(Nc2nccc(-c3c(-c4cccc(NC(=O)c5c(F)cccc5F)c4)nn4ccccc34)n2)c1 [GSK336735]	4%	18%	0%	7%	0%	0%	22%	0%	19%	8%	8%	11%	57%	4%	15%	84%	10%	26%	12%	36%
Cc1c2ccc(N(C)c3ccnc(Nc4cccc(S(N)(=O)=O)c4)n3)cc2nn1Cc1ccccc1.Cl.Cl [GW787226]	41%	51%	1%	0%	0%	32%	0%	22%	6%	0%	0%	0%	0%	0%	0%	5%	0%	32%	49%	28%
CN1c2ccc(NCc3ccc(F)cc3)cc2-c2c(cnn2C)S1(=O)=O	0%	22%	0%	2%	0%	0%	0%	33%	0%	0%	0%	0%	0%	7%	4%	0%	0%	0%	1%	0%

— publication PMC5540273 (PLoS ONE, 2017)
